Records with an inconclusive call do not appear. Active and inactive are the calls of the source. Calls follow the shape of the dose curve; as a rule, active = well fitted curve in the direction sought with a large enough effect; inconclusive = small, poorly fitted or top-dose-only effect, or another doubt; inactive = no such curve, though single readings can be large; an effect the other way counts as inactive or inconclusive.
Experiments:
NIH3T3 = assay: qHTS assay to identify novel small-molecules to repurpose for Merkel cell carcinoma treatment (AID 1296009); settings: MCC and control cell lines, CellTiter-Glo viability, 72 h; at 44.8 µM (top of the series) unless noted; also: nearly all actives have a fitted effect of over 60% in size
In short: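 Dose-response viability screen; 72 hr exposure at 37 degree celsius; CellTiter-Glo added, 10 min room temperature, luminescence read; RLUs scaled between no-cell and DMSO wells.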

C33A = assay: Primary qHTS to identify gynecologic anti-cancer compounds using libraries of approved drugs and bioactive compounds (AID 1345084); settings: Gynecologic cancer cell panel viability, ATPlite luminescence, 48 h; series mostly up to 57.5 µM; also: nearly all actives have a fitted effect of over 55% in size
In short: (§1)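 Cells, 1,000 per well, plated 16 h, then exposed 48 h at 37 C to compounds. Viability by ATPlite luminescence after 15 min at room temperature.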

CAOV3 = assay: as above; settings: Gynecologic cancer cell panel viability, ATPlite luminescence, 48 h; series mostly up to 57.5 µM
In short: as §1

CASKI = assay: as above; settings: Gynecologic cancer cell panel viability, ATPlite luminescence, 48 h; series mostly up to 57.5 µM
In short: as §1

Es-2 = assay: as above; settings: Gynecologic cancer cell panel viability, ATPlite luminescence, 48 h; series mostly up to 57.5 µM
In short: as §1

HeLa = assay: as above; settings: Gynecologic cancer cell panel viability, ATPlite luminescence, 48 h; series mostly up to 57.5 µM
In short: as §1

Hek293T = assay: as above; settings: Gynecologic cancer cell panel viability, ATPlite luminescence, 48 h, control line for the selectivity index; series mostly up to 57.5 µM
In short: as §1

JEG-3 = assay: as above; settings: Gynecologic cancer cell panel viability, ATPlite luminescence, 48 h; series mostly up to 57.5 µM
In short: as §1

OV90 = assay: as above; settings: Gynecologic cancer cell panel viability, ATPlite luminescence, 48 h; series mostly up to 57.5 µM
In short: as §1

SKOV3 = assay: as above; settings: Gynecologic cancer cell panel viability, ATPlite luminescence, 48 h; series mostly up to 57.5 µM
In short: as §1

Tov-21-G = assay: as above; settings: Gynecologic cancer cell panel viability, ATPlite luminescence, 48 h; series mostly up to 57.5 µM
In short: as §1

Tov112D = assay: as above; settings: Gynecologic cancer cell panel viability, ATPlite luminescence, 48 h; series mostly up to 57.5 µM
In short: as §1

PA-1 = assay: as above; settings: Gynecologic cancer cell panel viability, ATPlite luminescence, 48 h; series mostly up to 57.5 µM
In short: as §1

Measured: Potency

CC1(C)CC[C@]2(C(=O)O)CC[C@]3(C)C(=CCC4[C@@]5(C)C(=O)C[C@H](O)[C@@](C)(CO)C5CC[C@]43C)[C@@H]2C1 (some centres not stated)
inactive: NIH3T3 inactive [at 17.4 µM] | C33A | CAOV3 | CASKI | Es-2 | HeLa | Hek293T | JEG-3 | OV90 | SKOV3 | Tov-21-G | Tov112D

C=C1C(O)CCC2(C)CC3(OC)OC(=O)C(C)=C3CC12 (configuration not stated)
not listed: SKOV3
inactive: all other assays above

COC(=O)C1=CO[C@@H](O[C@@H]2O[C@H](CO)[C@@H](O)[C@H](O)[C@H]2O)[C@H]2[C@@H]1C=C[C@]21C=C([C@H](C)OC(=O)/C=C/c2ccc(O[C@@H]3O[C@H](CO)[C@@H](O)[C@H](O)[C@H]3O)cc2)C(=O)O1
inactive: NIH3T3 inactive [at 17.4 µM] | C33A | CAOV3 | CASKI | Es-2 | HeLa | Hek293T | JEG-3 | OV90 | SKOV3 | Tov-21-G | Tov112D

CC[C@@H]1[C@H]2CCCCN3C(=O)C[C@H]([C@@H]4[C@H]1OC(=O)[C@H]4C)[C@@H]23
not listed: SKOV3
inactive: all other assays above

COc1cc2nc(=NC(=O)c3cccnc3)n3c(c2cc1OC)NCC3
not listed: SKOV3
inactive: all other assays above

C[C@H]1CC[C@H]2[C@@H](C=C[C@@](C)(O)[C@]2(C)C(=O)CCO)C1
not listed: JEG-3
inactive: all other assays above

From PubChem BioAssay (NCATS)
